Measured values taken from PubChem BioAssay (EPA / NIEHS).
Active and inactive are the calls of the source. How the source made its calls: active means hit-call score of the fitted dose curve at least 0.9, where 1 is the maximum; inactive means score below 0.9.

Key:
[1] = APR_HepG2_CellLoss_72hr: Apredica 72-hour HepG2 Assay for Cell Loss (AID 2282915); conditions: high-content imaging
Summary of the method: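 HepG2 cells were exposed for 72 hr to compounds at 0.39–200 uM (ten concentrations, duplicate) in 0.5% v/v final DMSO. Nuclei were stained with Hoechst 33342 after 3.7% formaldehyde fixation, imaged at 20x, and counted; fits bidirectional versus DMSO.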

[2] = APR_HepG2_P-H2AX_72hr: Apredica 72-hour HepG2 Assay for H2AX Phosphorylation (AID 2282916); conditions: imaging, actives raise or lower the signal;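 further: phospho-histone H2A.x immunostain intensity per cell marking DNA damage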
Summary of the method: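 HepG2 human liver cells were exposed for 72 hr to compounds at 0.39–200 uM (10 concentrations, duplicate per plate) in 0.5% v/v DMSO. Fixed, permeabilized cells were immunolabeled for phospho-histone H2A.x with Hoechst 33342 and imaged by HCS fluorescence; bidirectional fit versus DMSO.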

[3] = APR_HepG2_MitoMembPot_72hr: Apredica 72-hour HepG2 Assay for Mitochondrial Membrane Potential (AID 2282917); conditions: imaging, actives raise or lower the signal
Summary of the method: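 HepG2 cells exposed 72 h to compounds at 0.39–200 uM (0.5% v/v DMSO, duplicates); MitoTracker Red CMXRos 250 nM loaded 30 min before 3.7% formaldehyde fixation, imaged by HCS fluorescence. Bidirectional fit versus DMSO.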

[4] = APR_HepG2_MitoticArrest_72hr: Apredica 72-hour HepG2 Assay for Mitotic Arrest (AID 2282918); conditions: high-content imaging, actives raise or lower the signal
Summary of the method: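 Mitotic arrest in HepG2 is scored from phospho-histone H3 staining after 72 hr dosing across 0.39–200 uM, with DMSO at 0.5% v/v. Nuclei are identified by Hoechst 33342 and fluorescence intensity is quantified per cell.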

[5] = APR_HepG2_MicrotubuleCSK_72hr: Apredica 72-hour HepG2 Assay for Microtubule CSK Stabilty (AID 2282919); conditions: HepG2 microtubule cytoskeleton, high-content imaging, actives raise or lower the signal
Summary of the method: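 HepG2 human liver cells were dosed for 72 h at ten concentrations from 0.39 to 200 uM in duplicate (0.5% v/v DMSO final). Fixed, permeabilized cells were immunostained for alpha-tubulin (Cy5) with a Hoechst counterstain and imaged at 20x.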

[6] = APR_HepG2_StressKinase_72hr: Apredica 72-hour HepG2 Assay for Stress Kinase (AID 2282921); conditions: HepG2 stress kinase (phospho-c-Jun) imaging, actives raise or lower the signal
Summary of the method: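 Cells were exposed for 72 h to ten concentrations (0.39–200 uM, duplicate) at 0.5% v/v DMSO final, then fixed with 3.7% formaldehyde, permeabilized and immunostained for phospho-c-Jun (Cy3 secondary) with Hoechst nuclear counterstain.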

[7] = APR_HepG2_p53Act_72hr: Apredica 72-hour HepG2 Assay for p53 Activation (AID 2282923); conditions: high-content imaging, actives raise or lower the signal;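 further: average cellular p53 protein immunofluorescence intensity in HepG2 cells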
Summary of the method: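 Cells were dosed for 72 hr with compounds at 0.39–200 uM in duplicate (final DMSO 0.5% v/v), then fixed in 3.7% formaldehyde, permeabilized with Triton X-100 and immunostained for p53 (Cy5) with Hoechst 33342 nuclear counterstain.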

[8] = APR_HepG2_NuclearSize_72hr: Apredica 72-hour HepG2 Assay for Nuclear Size (AID 2282925); conditions: high-content imaging, actives raise or lower the signal
Summary of the method: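 HepG2 cells were exposed to compounds at ten concentrations from 0.39 to 200 uM (duplicate, 0.5% DMSO final) for 72 hr. After fixation in 3.7% formaldehyde, nuclei were stained with Hoechst 33342 (2 ug/mL) and imaged at 20x.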

[9] = ATG_CRE_CIS: Attagene CIS-FACTORIAL HepG2 Assay for human cAMP Responsive Element (CRE) binding protein 3 (AID 2282926); conditions: HepG2 CRE cis-reporter, Attagene multiplexed mRNA; actives raise or lower the signal
Summary of the method: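 We dosed HepG2 cells bearing multiple cis-promoter reporter units for 24 h and measured reporter mRNA by RT-PCR with capillary electrophoresis detection. Bidirectional concentration-response fitting used DMSO as negative control.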

[10] = target: CCAAT/enhancer-binding protein beta (Homo sapiens) (UniProt P17676); assay: ATG_C_EBP_CIS: Attagene CIS-FACTORIAL HepG2 Assay for human CCAAT/Enhancer Binding Protein (C/EBP) beta (AID 2282927); conditions: HepG2 Attagene cis-factorial transcription factor reporter; actives raise or lower the signal
Summary of the method: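 RT-PCR/capillary electrophoresis fluorescence of reporter mRNA, 24 h post-dose, in HepG2 cells carrying transfected cis-promoter reporter units. Bidirectional curve fitting against DMSO baseline captures gain or loss of signal.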

[11] = ATG_CMV_CIS: Attagene CIS-FACTORIAL HepG2 Assay for human CMV (Internal Marker) (AID 2282928); conditions: HepG2 CMV promoter reporter, transcription factor profiling; actives raise or lower the signal;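 further: endpoint acts as a background internal control marker rather than a target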
Summary of the method: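 After transient transfection of HepG2 with reporter transcription units driven by cis-regulatory promoters, cells receive test chemical for 24 h. Labeled reporter amplicons, digested with HpaI, are sized and quantified by capillary electrophoresis against DMSO.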

[12] = ATG_DR4_LXR_CIS: Attagene CIS-FACTORIAL HepG2 Assay for human Liver X Receptor (LXR), DR4 submotif (AID 2282929); conditions: HepG2 Attagene DR4 cis-reporter, mRNA transcription; actives raise or lower the signal
Summary of the method: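 Total RNA from 24 h-treated, MRTU-transfected HepG2 cells underwent reverse transcription, PCR, fluorescent primer extension and restriction digestion before capillary electrophoresis. Both increases and decreases in reporter signal were fitted against DMSO.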

[13] = target: Aryl hydrocarbon receptor (Homo sapiens) (UniProt P35869); assay: ATG_Ahr_CIS: Attagene CIS-FACTORIAL HepG2 Assay for human Aryl Hydrocarbon Receptor (Ahr) (AID 2282930); conditions: HepG2 AhR cis-factorial reporter transcription; actives raise or lower the signal
Summary of the method: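 HepG2 cells transiently transfected with cis-element-driven multiplexed reporter transcription units; endogenous transcription factor activity measured as reporter mRNA 24 h after dosing. RT-PCR, 6-FAM labelling, HpaI digestion, capillary electrophoresis; bidirectional fitting versus DMSO baseline.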

[14] = ATG_AP_1_CIS: Attagene CIS-FACTORIAL HepG2 Assay for human Activator Protein 1 (AP-1) (AID 2282931); conditions: HepG2 Attagene cis-factorial AP-1 reporter mRNA; actives raise or lower the signal
Summary of the method: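 HepG2, transient cis-reporter transfection; 24 h; readout RT-PCR/CE fluorescence; DMSO baseline, gain and loss fitted.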

[15] = ATG_AP_2_CIS: Attagene CIS-FACTORIAL HepG2 Assay for human Activator Protein 2 (AP-2) (AID 2282932); conditions: HepG2 AP-2 cis-reporter, Attagene transcription factor profiling; actives raise or lower the signal
Summary of the method: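 HepG2 cells were transiently transfected with multiple cis-promoter reporter transcription units and dosed for 24 h. Reporter mRNA was measured by RT-PCR with capillary electrophoresis fluorescence; bidirectional fits relative to DMSO baseline.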

[16] = ATG_BRE_CIS: Attagene CIS-FACTORIAL HepG2 Assay for human Bone Morphogenetic Protein (BMP) Response Element (BRE) (AID 2282933); conditions: HepG2 BMP response element reporter, Attagene transcription factor profiling; actives raise or lower the signal
Summary of the method: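 HepG2 cells transiently transfected with CIS reporter units (endogenous TF activity, BMP response element), dosed 24 h. Reporter mRNA quantified by RT-PCR, fluorescent labelling and capillary electrophoresis; bidirectional fit vs DMSO baseline.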

[17] = target: Retinoic acid receptor alpha (Homo sapiens) (UniProt P10276); assay: ATG_DR5_RAR_CIS: Attagene CIS-FACTORIAL HepG2 Assay for human Retinoic Acid Receptor Alpha (RARE), DR5 submotif (AID 2282934); conditions: HepG2 Attagene cis-factorial RARE DR5 reporter, mRNA; actives raise or lower the signal
Summary of the method: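 HepG2 cells transiently transfected with multiplexed reporter units under cis (DR5 RARE) promoters, so endogenous transcription factor activity is measured. After 24 h compound exposure, reporter mRNA is quantified by RT-PCR with fluorescent labelling and capillary electrophoresis; bidirectional fitting versus DMSO.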

[18] = APR_HepG2_MitoMass_72hr: Apredica 72-hour HepG2 Assay for Mitochondrial Mass (AID 2282924); conditions: high-content imaging, actives raise or lower the signal;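 further: MitoTracker Red CMXRos stain intensity per cell imaged as mitochondrial mass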
Summary of the method: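 HepG2 cells were exposed for 72 hr to compounds at 0.39–200 uM (ten concentrations, duplicate, 0.5% v/v DMSO final). Live cells were stained with 250 nM MitoTracker Red CMXRos for 30 min, then fixed in 3.7% formaldehyde and imaged by HCS fluorescence.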

[19] = APR_HepG2_StressKinase_24hr: Apredica 24-hour HepG2 Assay for Stress Kinase (AID 2282922); conditions: HepG2 stress kinase (phospho-c-Jun) imaging, actives raise or lower the signal
Summary of the method: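 HepG2 cells exposed 24 hr to compound at 0.39–200 uM (10 concentrations, duplicate), 0.5% v/v DMSO final. Fixed in 3.7% formaldehyde, permeabilized with Triton X-100, immunolabeled for phospho-c-Jun with Hoechst 33342; HCS fluorescence imaging, bidirectional fit versus DMSO.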

Measured: AC50

Chain of Retinoic acid receptor alpha (Homo sapiens) (P10276 whole entry, looked up): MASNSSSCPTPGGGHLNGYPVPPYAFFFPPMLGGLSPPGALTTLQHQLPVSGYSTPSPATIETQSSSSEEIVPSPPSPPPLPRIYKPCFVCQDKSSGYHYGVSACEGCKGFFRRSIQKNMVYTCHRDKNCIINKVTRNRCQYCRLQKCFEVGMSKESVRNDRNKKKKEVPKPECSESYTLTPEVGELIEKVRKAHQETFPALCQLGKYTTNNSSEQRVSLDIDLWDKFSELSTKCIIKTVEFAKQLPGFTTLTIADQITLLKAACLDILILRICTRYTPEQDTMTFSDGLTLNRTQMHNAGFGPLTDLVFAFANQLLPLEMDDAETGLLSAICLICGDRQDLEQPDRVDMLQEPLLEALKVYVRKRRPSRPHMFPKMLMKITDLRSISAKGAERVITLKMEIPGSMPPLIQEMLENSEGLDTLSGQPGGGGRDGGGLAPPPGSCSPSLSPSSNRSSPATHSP
Chain of CCAAT/enhancer-binding protein beta (Homo sapiens) (P17676 whole entry, looked up): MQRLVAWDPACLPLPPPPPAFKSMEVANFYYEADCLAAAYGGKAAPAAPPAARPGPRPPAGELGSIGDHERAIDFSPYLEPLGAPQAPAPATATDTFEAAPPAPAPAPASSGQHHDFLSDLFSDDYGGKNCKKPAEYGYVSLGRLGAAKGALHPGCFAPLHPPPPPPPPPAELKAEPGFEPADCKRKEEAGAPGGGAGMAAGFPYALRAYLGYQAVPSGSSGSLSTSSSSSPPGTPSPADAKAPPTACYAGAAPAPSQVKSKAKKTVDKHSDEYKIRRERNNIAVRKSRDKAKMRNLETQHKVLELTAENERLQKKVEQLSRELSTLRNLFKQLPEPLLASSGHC
Chain of Aryl hydrocarbon receptor (Homo sapiens) (P35869 whole entry, looked up): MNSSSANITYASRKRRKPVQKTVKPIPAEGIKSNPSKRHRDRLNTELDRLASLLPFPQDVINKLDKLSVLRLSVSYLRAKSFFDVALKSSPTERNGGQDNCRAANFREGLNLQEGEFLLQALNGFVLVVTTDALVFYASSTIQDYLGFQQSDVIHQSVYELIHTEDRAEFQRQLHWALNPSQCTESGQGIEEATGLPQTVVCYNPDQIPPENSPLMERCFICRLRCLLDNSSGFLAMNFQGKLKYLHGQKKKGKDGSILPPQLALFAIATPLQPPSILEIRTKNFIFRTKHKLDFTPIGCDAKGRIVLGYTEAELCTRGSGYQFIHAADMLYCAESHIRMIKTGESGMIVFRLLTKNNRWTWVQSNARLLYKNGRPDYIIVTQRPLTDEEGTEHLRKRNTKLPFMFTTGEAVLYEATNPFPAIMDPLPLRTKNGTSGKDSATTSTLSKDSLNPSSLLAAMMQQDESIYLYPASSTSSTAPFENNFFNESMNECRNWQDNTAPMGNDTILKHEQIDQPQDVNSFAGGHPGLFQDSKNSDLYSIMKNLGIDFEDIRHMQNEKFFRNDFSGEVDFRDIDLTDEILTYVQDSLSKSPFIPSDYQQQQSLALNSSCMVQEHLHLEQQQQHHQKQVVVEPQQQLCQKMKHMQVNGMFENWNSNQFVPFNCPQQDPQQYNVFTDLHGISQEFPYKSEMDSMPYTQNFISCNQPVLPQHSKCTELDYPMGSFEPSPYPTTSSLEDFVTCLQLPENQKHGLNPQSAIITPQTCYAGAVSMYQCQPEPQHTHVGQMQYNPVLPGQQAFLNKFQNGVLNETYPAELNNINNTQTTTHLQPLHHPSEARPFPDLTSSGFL

Cc1cccc([N+](=O)[O-])c1C
inactive: [1] | [2] | [3] | [4] | [5] | [6] | [7] | [8] | [9] | [10] | [11] | [12] | [13] | [14] | [15] | [16] | [17]

CC(=O)OCCOCCOCCOC(C)=O
inactive: [1] | [2] | [3] | [4] | [5] | [6] | [7] | [18] | [8] | [9] | [11] | [12] | [13] | [14] | [15] | [17]

O=C(O)Cc1ccccc1Nc1c(Cl)cccc1Cl
active: [1] 107 µM | [12] 68.7 µM | [13] 67.3 µM
inactive: [2] | [3] | [4] | [5] | [6] | [7] | [8] | [9] | [11] | [14] | [15] | [16]

Nc1ccccc1N
inactive: [3] | [5] | [8] | [12] | [15] | [17]
active: [1] 9.57 µM | [2] 38.8 µM | [4] 14.2 µM | [6] 59.9 µM | [7] 18.9 µM | [18] 16.2 µM | [11] 24.2 µM | [13] 1.41 µM | [14] 15.7 µM | [16] 5.4 µM

Cc1nc(-c2ccc3c(c2)CCN(CCC2CCC(NC(=O)/C=C/c4ccc(F)cc4)CC2)CC3)no1 (stereo not given)
inactive: [1] | [3] | [5] | [9] | [10] | [11] | [12] | [13] | [14] | [15]
active: [2] 25.2 µM | [4] 24.2 µM | [6] 16.2 µM | [7] 23.8 µM

Cc1cccc(C)c1O
inactive: [1] | [2] | [3] | [4] | [5] | [6] | [19] | [7] | [8] | [9] | [11] | [12] | [13] | [14] | [15] | [17]

COCCOC[C@H](CC1(C(=O)NC2CCC(C(=O)O)CC2)CCCC1)C(=O)Oc1ccc2c(c1)CCC2 (stereo not given in full)
inactive: [1] | [2] | [3] | [4] | [5] | [6] | [7] | [8] | [9] | [10] | [11] | [12] | [13] | [14] | [15] | [17]
